Bioassay records (PubChem)
Hits are enriched below; roughly 3.1% of the tested compounds scored in any of these assays.
BRCA1 expr act: qHTS Assay to Identify Small Molecule Activators of BRCA1 Expression; hit rate 1.1% among 380,000; MCF7-BRCA1-FFLuc reporter, luminescence, 48 h; response scale: scaled: vehicle 0%, 10 µM genistein 100%; Potency, µM (doses to about 46.1 µM), hits mostly activators; note: nearly all actives have a fitted effect of over 80% in size
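MCF7-BRCA1-FFLuc, 2000 cells/well; 2 h attach, 37 °C/5% CO2; compound 48 h; luciferase substrate 15 min; luminescence end-point. Norm. to genistein 10 microM max activation and DMSO; concentration-response curves fitted.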
IL2 activator: qHTS of IL-2 Activators. hit rate 0.065% among 360,000. IL-2 activation reporter assay, cell-based qHTS; stimulated with anti-CD3/CD4/CD28 beads; in transgenic mouse T cells. activation, % (series mostly up to about 46 µM). AID 652025, 2013; in the data active = activation above about 50%; inconclusive = mostly about 30% to 49%
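Unstimulated transgenic mouse T cells preincubated 60 min with compound, then stimulated with anti-CD3/anti-CD4-coated beads plus anti-CD28 for 18 h at 37 degrees C. IL-2 response read as EGFP and DsRed fluorescence by plate cytometry.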
Nrf2 ARE act: qHTS of Nrf2 Activators; Potency, µM (highest dose often 46.1 µM), hits mostly activators; AREc32 ARE-luciferase reporter (MCF7-derived line), luminescence, 24 h; hit rate 0.31% among 410,000; note: nearly all actives have a fitted effect of over 65% in size
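For detection, Steady-Glo was added and plates sat 30 min at RT; before that, AREc32_Fluc cells grown overnight in OPTI-MEM/5% FBS had been treated with 23 nL compound for 24 hr at 37 deg C.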
ELG1 DNA repair: qHTS screen for small molecules that inhibit ELG1-dependent DNA repair in human embryonic kidney (HEK293T) cells expressing luciferase-tagged ELG1; HEK293T ELG1-luciferase reporter, luminescence, 16 h; DNA damage induced by 5-fluorouridine; Potency, µM (series often up to 46.1 µM), most hits filed as inhibitors; hit rate 2.3% among 330,000; note: nearly all actives have a fitted effect of over 55% in size
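Quantitative HTS, concentration-response format. 2,000 cells/well co-treated with 5-fluorouridine and compound, 16 hr in 5% CO2 at 37 °C; ONE-Glo luminescence read after 30 min.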
A number is an active result; . = inactive; ? = inconclusive; / = not tested or not shown; [ ] = remark or other dose. Unless noted, calls come from the whole dose curve; as a rule, active = well fitted curve in the direction sought with a large enough effect; inconclusive = small, poorly fitted or top-dose-only effect, or another doubt; inactive = no such curve, though single readings can be large; an effect the other way counts as inactive or inconclusive.

SMILES	BRCA1 expr act	IL2 activator	Nrf2 ARE act	ELG1 DNA repair
Cc1ccc2c(c1)cc1c(=O)n(CC(=O)NCc3ccco3)nc(C)n12	/	/	.	/
CC(Sc1ccccc1F)C(=O)Nc1ccc2c(c1)OCCO2 (stereo unspecified)	11µM	.	.	?
CS(=O)(=O)N(CC(=O)N/N=C/c1ccco1)c1ccccc1Br	.	.	.[9.22 µM]	.
COc1cc2cc3c(N)c(C(=O)NCc4ccco4)sc3nc2cc1OC	?	.	?	?
COc1ccccc1C(=O)Nc1nc2nc(C)c(Cc3ccccc3)c(=O)n2[nH]1	/	/	.	/
Cc1ccc2c(=O)cc(C(=O)NCCc3ccc(S(N)(=O)=O)cc3)oc2c1	.	.	.	9.2µM
O=C(Nc1ccc2[nH]c(=O)[nH]c2c1)c1ccc([N+](=O)[O-])o1	.	.	13µM	.
C[C@@H]1COC(=O)[C@@H](NC(=O)OCC2c3ccccc3-c3ccccc32)C/C=C\C[C@@H](CC(=O)N(CCO)Cc2ccccc2)C(=O)N1	.	.	.	?
Cc1ccc(CNc2nc(-c3ccco3)nn2C(=O)c2ccccc2[N+](=O)[O-])cc1	/	/	.	/
CS(=O)c1ccccc1-c1nc(-c2cccc(Cl)c2)no1 (stereo unspecified)	.	.	.	.
Cc1ccc(Cn2nnnc2CN2CCC(c3nc4ccc(Cl)cc4[nH]3)CC2)cc1	.	.	.	23µM
O=C(Nc1ccccc1C(=O)Nc1nnc(C(F)(F)F)s1)c1ccccc1Cl	.	.	.	5.2µM
C=CCNC(=O)C(C#N)c1nc2ccccc2nc1N1CCN(Cc2ccccc2)CC1 (stereo unspecified)	.	67	.	.
COc1ccc(NC(=O)c2ccco2)cc1NC(=O)c1ccco1	.	.	.	.
CC(C)=C(NC(=O)c1ccccc1)C(=O)N1CCOCC1	.	.	.	.
Cc1ccc(C(=O)N2CCC(c3c[nH]c4ccccc34)(c3c[nH]c4ccccc34)CC2)cc1	.	/	.	/
CCc1cccc(NC(c2nnc(-c3ccccc3)o2)c2ccc(F)cc2Cl)c1 (stereo unspecified)	/	/	.	/
Cc1cc(C)cc(NC(=O)N2CCC(CN3CCc4ccccc4C3)CC2)c1	/	/	.	/
Cc1cc(CN(C)C(=O)CCc2nnc(Cc3cccc(C(F)(F)F)c3)o2)on1	?	.	.	?
Nc1nc(Nc2ccccc2)nc(NCc2ccccc2)c1[N+](=O)[O-]	.	.	.	20.6µM
O=C(CCS(=O)(=O)c1ccc(F)cc1)Nc1nc(-c2ccncc2)cs1	.	.	16µM	.
N#C/C(=C\c1ccc(N2CCCCC2)o1)C(=O)Nc1cccc(Br)c1	1µM	.	.	?
O=C(NCC1COc2ccccc2O1)c1ccccc1 (stereo unspecified)	7.9µM	.	.	?
CC1CCN(S(=O)(=O)N2CCC(C(=O)NC(C)c3ccccc3)CC2)CC1 (stereo unspecified)	.	.	.	/
Cc1cc(C(=O)Nc2nnc(C(F)(F)F)s2)cs1	.	.	8.9µM	?
SMILES	BRCA1 expr act	IL2 activator	Nrf2 ARE act	ELG1 DNA repair
Cc1nc(N2CCC(C)CC2)c2c(C)c(C(=O)Nc3ccc4c(c3)OCCO4)sc2n1	.	.	.	10µM
COc1ccc(CCNC(=O)c2nn(C)cc2Cl)cc1	7.9µM	.	.	?
COc1ccc(CN(C(=O)CSc2nnc(-c3ccccc3C)o2)c2ccc(F)cc2)cc1	.	.	.	?
Cc1noc(C)c1C(=O)Nc1nc2ccc(S(C)(=O)=O)cc2s1	.	.	.	?
CC(C)(C)NC(=O)/C(=C\c1ccco1)NC(=O)c1cccs1	.	.	.	.
CCc1ccccc1NC(=O)COc1ccc2c(c1)OCO2	.	.	.	.
C=C(C)Cc1c(C)c(C#N)c2[nH]c3ccccc3n2c1=O	.	.	.	20.6µM
CCc1cccc(C)c1NC(=O)C1CCN(S(=O)(=O)Cc2ccccc2)CC1	/	/	.	/
CCC(C)NC(=O)C1CCC(CNS(=O)(=O)c2ccc(Cl)cc2)CC1 (stereo unspecified)	/	/	.	/
Cc1ccc(-c2nnc(-c3ccc4ccccc4c3)o2)cc1	4.5µM	.	.	/
O=S(=O)(c1ccc(Cl)c(NC(=S)N/N=C/c2ccc(O)cc2)c1)N1CCOCC1	.	.	.	23µM
